Results on seven compounds are retold here after PubChem BioAssay.

Calls of active or inactive are those of the source.

A short description of test [1]: E. coli DRC41 culture turbidity changes, primary screen, E. coli filamentation inducer project, strain DRC41, OD650, 48 h (AID 1152).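 Further: E. coli MC1000 strain DRC41 lacking acrAB efflux pump and sulA.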 To be noted: E. coli DRC41 (acrAB sulA), higher = more signal, called active from +8 up or from −8 down.
Test [2] is described as follows: small-molecule binders of probe aLefty1, primary screen, biochemical, small-molecule microarray, 635/667 nm fluorescence (AID 1153).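 Further: score merges spot fluorescence with signal-to-noise ratio from the scanned slide images.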 The conditions noted are these: higher = more signal.
Test [3] in a line: PSAC antagonists in infected red cells, primary screen, cell-based, P. falciparum Indochina, OD700, 1 h (AID 1154). The conditions noted are these: P. falciparum Indochina infected RBC osmotic lysis, higher = more signal, called active from +8 up or from −8 down.
A short description of test [4]: PSAC antagonists in infected red cells, primary screen, cell-based, P. falciparum Indochina, OD700, 2 h (AID 1155).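 Further: lysis reports solute entry through the parasite surface anion channel PSAC; channel blockers reduce lysis of infected cells.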 The conditions noted are these: P. falciparum Indochina infected erythrocytes, osmotic lysis OD700; higher = more signal, called active from +8 up or from −8 down.
Test [5] is described as follows: osmotic lysis modulators in infected erythrocytes, primary screen, PSAC antagonist project, cell-based, P. falciparum Indochina, OD700, 3 h (AID 1156). To be noted: higher = more signal, called active from +8 up or from −8 down.
Test [6] can be described thus: PSAC antagonists in infected red cells, primary screen, cell-based, P. falciparum Indochina, OD700, 18 h (AID 1157). The conditions noted are these: P. falciparum Indochina infected erythrocytes, osmotic lysis OD700, 18 h; higher = more signal, called active from +8 up or from −8 down.
The nature of test [7]: modulators of S6 phosphorylation in cells, primary screen, cell-based, A549, cytoblot, luminescence, serum-stimulated (AID 1158).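 Further: serum-stimulated A549 lung adenocarcinoma cells; signal is phosphorylated S6 detected by cytoblot immunostaining with HRP secondary.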 To be noted: A549 phospho-S6 cytoblot, 5 h, higher = more signal.
Test [8] deals with NADPH oxidase 2 (Homo sapiens) (UniProt P04839). Description: NOX2-dependent H2O2 signal modulators, primary screen, NOX inhibitor project, cell-based, HEK293-NOX2, PMA-stimulated, Amplex Red fluorescence (AID 1159). Further: test concentration not given here. The conditions noted are these: 45 min, higher = more signal, called active from +8 up or from −8 down.
Test [9] has as its target NADPH oxidase 4 (Homo sapiens) (UniProt Q9NPH5). Description: NOX4-dependent H2O2 signal modulators, primary screen, NOX inhibitor project, cell-based, HEK293-NOX4, tetracycline-induced, Amplex Red fluorescence (AID 1160). The conditions noted are these: 45 min, higher = more signal, called active from +8 up or from −8 down.
The target of test [10] is NADPH oxidase 5 (Homo sapiens) (UniProt Q96PH1). Description: NOX5-dependent H2O2 signal modulators, primary screen, NOX inhibitor project, cell-based, HEK293-NOX5, Amplex Red fluorescence (AID 1161). The conditions noted are these: HEK293-NOX5, ionomycin, 45 min, higher = more signal.
Test [11] is described as follows: A549 cell viability effects, profiling panel, calcein-AM fluorescence, 48 h, basal (AID 1162). Further: test concentration not given here. The conditions noted are these: higher = more signal.
Test [12] is described as follows: adipocyte viability effects, profiling panel, cell-based, 3T3-L1 adipocytes, calcein-AM fluorescence, 48 h, basal (AID 1163). Further: test concentration not given here. The conditions noted are these: 3T3-L1 adipocytes viability, higher = more signal.
Test [13] can be described thus: HepG2 cell viability effects, profiling panel, calcein-AM fluorescence, 48 h, basal (AID 1164). Further: test concentration not given here. To be noted: higher = more signal.
A short description of test [14]: MM1S cell viability effects, profiling panel, calcein-AM fluorescence, 48 h, basal (AID 1165).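 Further: viability of MM1S multiple myeloma cells under basal unstimulated conditions; test concentration not given here.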 The conditions noted are these: higher = more signal.
Test [15] can be described thus: basal RPMI8226 viability, no added stimulus, profiling panel, cell-based, calcein-AM fluorescence, 48 h, PK04 Diversity Set (AID 1166).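 Further: cells grown under basal conditions without added stimulus; test concentration not given here.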 To be noted: RPMI8226 myeloma viability, higher = more signal.
Test [16] is described as follows: basal HepG2 mitochondrial membrane potential changes, profiling panel, cell-based, JC-1 fluorescence, 24 h, 100 nL compound (AID 1167). Further: test concentration not given here. The conditions noted are these: higher = more signal.
Test [17] can be described thus: basal 3T3-L1 adipocyte mitochondrial potential changes, profiling panel, cell-based, JC-1 fluorescence, 3T3-L1 adipocytes, 24 h, 100 nL compound (AID 1168). Further: test concentration not given here. The conditions noted are these: JC-1 mitochondrial fluorescence, higher = more signal, called active from +8 up or from −8 down.
Test [18] can be described thus: basal RPMI8226 mitochondrial membrane potential changes, profiling panel, cell-based, JC-1 fluorescence, 24 h, 100 nL compound (AID 1169). Further: test concentration not given here. The conditions noted are these: RPMI8226 myeloma, JC-1 mitochondrial potential fluorescence, higher = more signal.
A short description of test [19]: basal MM1S mitochondrial membrane potential changes, profiling panel, cell-based, JC-1 fluorescence, 24 h, 100 nL compound (AID 1170). Further: test concentration not given here. To be noted: higher = more signal.
Test [20] is described as follows: A549 lung cancer cell viability effects, profiling panel, resazurin fluorescence, 24 h, PK04 Diversity Set (AID 1171). Further: test concentration not given here. To be noted: higher = more signal, called active from +8 up or from −8 down.

Chain of NADPH oxidase 5 (Homo sapiens) (Q96PH1 whole entry, looked up): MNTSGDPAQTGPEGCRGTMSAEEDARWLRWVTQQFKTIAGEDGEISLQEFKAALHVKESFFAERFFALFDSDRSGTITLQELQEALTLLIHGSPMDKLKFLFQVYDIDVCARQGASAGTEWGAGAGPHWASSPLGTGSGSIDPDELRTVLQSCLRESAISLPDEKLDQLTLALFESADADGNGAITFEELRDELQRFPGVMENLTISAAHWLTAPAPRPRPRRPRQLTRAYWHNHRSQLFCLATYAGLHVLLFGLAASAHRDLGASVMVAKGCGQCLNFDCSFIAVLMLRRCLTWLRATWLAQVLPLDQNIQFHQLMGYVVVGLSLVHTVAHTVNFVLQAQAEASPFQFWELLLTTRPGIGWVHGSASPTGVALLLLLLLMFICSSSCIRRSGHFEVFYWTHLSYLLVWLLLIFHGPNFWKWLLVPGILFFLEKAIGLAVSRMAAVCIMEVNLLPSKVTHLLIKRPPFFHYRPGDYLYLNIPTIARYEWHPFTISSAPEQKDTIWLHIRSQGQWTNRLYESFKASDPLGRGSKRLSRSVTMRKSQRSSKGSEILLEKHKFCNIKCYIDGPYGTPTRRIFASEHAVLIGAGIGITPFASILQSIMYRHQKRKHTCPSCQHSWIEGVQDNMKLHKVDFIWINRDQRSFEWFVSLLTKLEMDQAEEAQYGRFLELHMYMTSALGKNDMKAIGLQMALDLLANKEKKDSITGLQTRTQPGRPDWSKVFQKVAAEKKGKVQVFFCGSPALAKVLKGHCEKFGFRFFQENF
Chain of NADPH oxidase 2 (Homo sapiens) (P04839 whole entry, looked up): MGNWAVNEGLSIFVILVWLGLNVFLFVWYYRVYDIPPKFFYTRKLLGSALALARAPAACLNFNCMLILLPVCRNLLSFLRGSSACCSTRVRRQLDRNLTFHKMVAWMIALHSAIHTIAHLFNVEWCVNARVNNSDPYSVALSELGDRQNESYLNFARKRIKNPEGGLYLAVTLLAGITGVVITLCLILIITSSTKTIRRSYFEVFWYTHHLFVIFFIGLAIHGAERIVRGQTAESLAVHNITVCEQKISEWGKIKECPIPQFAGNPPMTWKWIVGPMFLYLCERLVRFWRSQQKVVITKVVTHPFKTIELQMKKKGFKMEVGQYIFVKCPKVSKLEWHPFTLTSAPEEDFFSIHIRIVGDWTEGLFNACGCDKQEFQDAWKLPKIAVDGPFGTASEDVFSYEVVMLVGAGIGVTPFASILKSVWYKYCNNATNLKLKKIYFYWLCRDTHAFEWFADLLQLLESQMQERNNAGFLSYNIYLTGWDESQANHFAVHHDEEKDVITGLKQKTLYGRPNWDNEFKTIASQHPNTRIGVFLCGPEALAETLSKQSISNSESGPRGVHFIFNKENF
Chain of NADPH oxidase 4 (Homo sapiens) (Q9NPH5 whole entry, looked up): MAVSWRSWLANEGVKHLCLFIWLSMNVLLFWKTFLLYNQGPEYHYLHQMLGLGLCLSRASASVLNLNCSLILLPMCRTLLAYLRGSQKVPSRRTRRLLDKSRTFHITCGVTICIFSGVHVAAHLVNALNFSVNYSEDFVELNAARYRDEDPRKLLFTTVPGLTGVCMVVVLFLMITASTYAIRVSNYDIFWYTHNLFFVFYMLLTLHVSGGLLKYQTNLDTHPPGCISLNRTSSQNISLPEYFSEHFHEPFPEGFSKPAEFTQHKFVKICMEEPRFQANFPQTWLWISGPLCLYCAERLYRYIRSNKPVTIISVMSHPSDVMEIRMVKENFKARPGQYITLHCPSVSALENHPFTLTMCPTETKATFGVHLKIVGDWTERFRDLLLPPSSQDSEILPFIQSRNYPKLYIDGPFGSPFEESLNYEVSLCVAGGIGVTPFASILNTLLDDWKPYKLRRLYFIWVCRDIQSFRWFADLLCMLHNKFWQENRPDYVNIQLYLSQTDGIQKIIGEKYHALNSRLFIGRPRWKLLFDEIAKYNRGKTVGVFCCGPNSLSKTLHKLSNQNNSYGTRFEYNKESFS

For the compound `Cc1ccc(S[C@]2(C(=O)NCC(C)C)CC(=O)N(Cc3cc(C(F)(F)F)cc(C(F)(F)F)c3)[C@@H]2c2ccc(CO)cc2I)cc1`, the z-score in test [1] was -0.336 (inactive); in test [3] it was 2.53 (inactive); in test [4] it was -0.449 (inactive); in test [5], 0.767 (inactive); in test [6], 0.278 (inactive); in test [7], -0.301. The z-score in test [8] was 2.07 (inactive); in test [9], -1.39 (inactive); in test [10], -0.95; in test [11], -0.431; in test [12], 0.299; in test [13], -0.588. Moreover, the z-score is -3.16 in test [14]; -2.29 in [15]; -0.523 in test [16]; -0.3 (inactive) in [17]; -0.39 in [18]; -1.01 in test [19]. Besides, the z-score in test [20] is -0.227 (inactive). Also, in test [2], the composite z-score amounted to 0.12.

Turning to `Cc1ccc(S[C@]2(C(=O)NCC(F)(F)F)CC(=O)N(C(C)C)[C@@H]2c2ccc(CO)cc2I)cc1`, the z-score is 0.302 (inactive) in test [1]; 4.6 (inactive) in test [3]; 0.383 (inactive) in test [4]; 0.24 (inactive) in test [5]; 0.548 (inactive) in [6]; 0.303 in [7]. In addition, the z-score in test [8] was 1.81 (inactive); in [9], -2.38 (inactive); in test [10] it was 1.5; in [11], 0.553; in test [12] it was 0.837; in [13] it was -0.0366. In addition, the z-score was -2.2 in test [14]; -2.73 in test [15]; 0.409 in [16]; -0.374 (inactive) in [17]; -0.815 in [18]; -1.12 in test [19]. The z-score in [20] was 0.683 (inactive). For the same compound, the composite z-score in test [2] was determined as 0.108.

On to `C=CCOC(=O)[C@@H]1[C@H]2C(=O)O[C@H](c3ccccc3)[C@H](c3ccccc3)N2[C@H](c2ccc(OCCOC(=O)[C@@H]3C[C@@H]4C(=O)N[C@@H](Cc5ccccc5)C(=O)N4[C@@H]3c3ccc(O)cc3)cc2)[C@@]12C(=O)Nc1ccc(I)cc12`, for which the z-score in test [1] is 0.299 (inactive); in test [3], 2.33 (inactive); in test [4] it was 1.87 (inactive); in test [5] it was 5.01 (inactive); in test [6] it was 1.14 (inactive); in test [7], 0.572. Also, the z-score was 0.715 (inactive) in test [8]; 0.304 (inactive) in [9]; 0.591 in [10]; -1.09 in [11]; 1.39 in test [12]; 0.1 in test [13]. For the same compound, the z-score is 0.67 in test [14]; -0.645 in [15]; -1.56 in test [16]; 0.865 (inactive) in test [17]; -0.451 in [18]; -1.38 in test [19]. The z-score in [20] is 0.128 (inactive). Besides, the composite z-score in test [2] was 0.546.

In the case of `O=C(NCc1ccccc1)[C@@H]1c2ccccc2C(=O)N(CC23CC4CC(CC(C4)C2)C3)[C@H]1c1ccc(CO)cc1`, the z-score was -1.09 (inactive) in test [1]; 3.76 (inactive) in [3]; 0.295 (inactive) in [4]; 1.76 (inactive) in test [5]; 0.134 (inactive) in test [6]; -0.366 in test [7]. The z-score was -2.38 (inactive) in test [8]; 0.191 (inactive) in test [9]; -1.55 in [10]; 0.449 in test [11]; -0.475 in [12]; 0.57 in test [13]. Besides, the z-score is -0.708 in [14]; -0.896 in test [15]; 0.362 in test [16]; -0.924 (inactive) in test [17]; -0.136 in test [18]; -0.711 in [19]. In test [20], the z-score was -0.471 (inactive). Further, in test [2], the composite z-score was -0.538.

Turning to `Cc1ccc(S[C@]2(C(=O)NCCN3CCOCC3)CC(=O)N(Cc3ccccc3Cl)[C@@H]2c2ccc(CO)cc2)cc1`, the z-score in test [1] is 0.59 (inactive); in test [3] it was 2.62 (inactive); in [4] it was 0.43 (inactive); in [5] it was 1.94 (inactive); in test [6], 0.524 (inactive); in [7], 0.413. Besides, the z-score is -2.29 (inactive) in test [8]; -1.85 (inactive) in [9]; -2.89 in [10]; 0.263 in [11]; 1.03 in test [12]; -0.0334 in test [13]. Also, the z-score in test [14] is 0.368; in [15] it was -1.77; in test [16], 0.482; in test [17], -0.41 (inactive); in [18], -0.168; in [19] it was -1.17. The z-score in test [20] was 1.05 (inactive). The compound also registered a composite z-score in [2] of 0.0402.

Turning to `COC(=O)[C@@]1(Cc2ccc(OC)cc2)[C@H]2c3cc(C(=O)N(C)C)n(Cc4cccc5ccccc45)c3C[C@H]2CN1C(=O)c1ccccc1`, the z-score is -1.27 (inactive) in [1]; 2.33 (inactive) in test [3]; -0.206 (inactive) in test [4]; 1.19 (inactive) in test [5]; -1.39 (inactive) in test [6]; 2.11 in [7]. Also, the z-score in [8] was -3.14 (inactive); in test [9], -1.83 (inactive); in test [10] it was -4.62; in test [11], -1.62; in test [12] it was 1.26; in test [13] it was -0.0664. For the same compound, the z-score was -0.623 in test [14]; -2.08 in test [15]; 3.37 in [16]; -0.669 (inactive) in [17]; -0.127 in [18]; -1.41 in test [19]. Besides, the z-score in test [20] was -1.92 (inactive). This compound also showed a composite z-score in test [2] of 0.468.

On to `CCOC(=O)C1=CCC(c2ccc(C)cc2)N(S(=O)(=O)c2ccc(C)cc2)C1` (stereo not given), for which the z-score in [1] was -0.792 (inactive); in test [3], 2.05 (inactive); in [4], 0.901 (inactive); in [5], -0.628 (inactive); in test [6], 0.509 (inactive); in test [7], -0.78. Besides, the z-score is 0.63 (inactive) in test [8]; 0.637 (inactive) in [9]; 1.17 in test [10]; -1.25 in [11]; -0.825 in test [12]; -0.743 in [13]. Further, the z-score is -0.537 in test [14]; -1.37 in [15]; 5.35 in test [16]; -1.08 (inactive) in test [17]; 0.0194 in [18]; -1.82 in test [19]. For the same compound, the z-score in test [20] was 0.697 (inactive). In test [2], this compound had a composite z-score of 0.174.
